Test results published in PubChem BioAssay (NCATS).
Records with an inconclusive call do not appear. Calls of active or inactive are those of the source. Calls follow the shape of the dose curve; as a rule, active = well fitted curve in the direction sought with a large enough effect; inconclusive = small, poorly fitted or top-dose-only effect, or another doubt; inactive = no such curve, though single readings can be large; an effect the other way counts as inactive or inconclusive.

What was measured:
KB-3-1 = assay: Cytotoxic Profiling of Annotated Libraries Using Quantitative High-Throughput Screening (AID 1296008); conditions: Five cell lines viability, CellTiter-Glo ATP luminescence, 48-72 h; max response: active compounds read low; also: nearly all actives have a fitted effect of over 60% in size
Method in brief: (§1)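 Cytotoxicity was measured as CellTiter-Glo ATP luminescence, read after 10 min at room temperature. Compound treatment of the cells lasted 48 or 72 hr at 37 degrees Celsius in a qHTS format.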

NIH3T3 = assay: as above; conditions: Five cell lines viability, CellTiter-Glo ATP luminescence, 48-72 h; max response: active compounds read low
Method in brief: as §1

MCC-13 = assay: qHTS assay to identify novel small-molecules to repurpose for Merkel cell carcinoma treatment (AID 1296009); conditions: MCC and control cell lines, CellTiter-Glo viability, 72 h; series mostly up to 46 µM; also: nearly all actives have a fitted effect of over 60% in size
Method in brief: (§2)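 72 hr, 37 degree celsius; NPC 8-pt / MIPE 11-pt dose response; compound pinned in DMSO; CellTiter-Glo, 10 min RT, luminescence; normalized to no-cell and DMSO controls.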

MCC-26 = assay: as above; conditions: MCC and control cell lines, CellTiter-Glo viability, 72 h; series mostly up to 46 µM
Method in brief: as §2

MKL-1 = assay: as above; conditions: MCC and control cell lines, CellTiter-Glo viability, 72 h; series mostly up to 46 µM
Method in brief: as §2

MKL-2 = assay: as above; conditions: MCC and control cell lines, CellTiter-Glo viability, 72 h; series mostly up to 46 µM
Method in brief: as §2

UISO = assay: as above; conditions: MCC and control cell lines, CellTiter-Glo viability, 72 h; series mostly up to 46 µM
Method in brief: as §2

WaGa = assay: as above; conditions: MCC and control cell lines, CellTiter-Glo viability, 72 h; series mostly up to 46 µM
Method in brief: as §2

C33A = assay: Primary qHTS to identify gynecologic anti-cancer compounds using libraries of approved drugs and bioactive compounds (AID 1345084); conditions: Gynecologic cancer cell panel viability, ATPlite luminescence, 48 h; series mostly up to 57.5 µM; also: nearly all actives have a fitted effect of over 55% in size
Method in brief: (§3)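 Cells, 1,000 per well, were allowed to settle for 16 h at 37 C before compound addition. Five concentrations were tested for 48 h, and viability was read by ATPlite luminescence after 15 min at room temperature.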

CAOV3 = assay: as above; conditions: Gynecologic cancer cell panel viability, ATPlite luminescence, 48 h; series mostly up to 57.5 µM
Method in brief: as §3

CASKI = assay: as above; conditions: Gynecologic cancer cell panel viability, ATPlite luminescence, 48 h; series mostly up to 57.5 µM
Method in brief: as §3

Es-2 = assay: as above; conditions: Gynecologic cancer cell panel viability, ATPlite luminescence, 48 h; series mostly up to 57.5 µM
Method in brief: as §3

HeLa = assay: as above; conditions: Gynecologic cancer cell panel viability, ATPlite luminescence, 48 h; series mostly up to 57.5 µM
Method in brief: as §3

Hek293T = assay: as above; conditions: Gynecologic cancer cell panel viability, ATPlite luminescence, 48 h, control line for the selectivity index; series mostly up to 57.5 µM
Method in brief: as §3

JEG-3 = assay: as above; conditions: Gynecologic cancer cell panel viability, ATPlite luminescence, 48 h; series mostly up to 57.5 µM
Method in brief: as §3

OV90 = assay: as above; conditions: Gynecologic cancer cell panel viability, ATPlite luminescence, 48 h; series mostly up to 57.5 µM
Method in brief: as §3

PA-1 = assay: as above; conditions: Gynecologic cancer cell panel viability, ATPlite luminescence, 48 h; series mostly up to 57.5 µM
Method in brief: as §3
% is scaled to controls: 0 for no effect and ±100 for the full control effect.

CCOCCn1c(N2CCCN(C)CC2)nc2ccccc21
inactive: max response (KB-3-1) -16.6% | max response (NIH3T3) -0.586% | Potency (MCC-13) | Potency (MCC-26) | Potency (MKL-1) | Potency (MKL-2) | Potency (UISO) | Potency (WaGa) | Potency (C33A) | Potency (CAOV3) | Potency (CASKI) | Potency (Es-2) | Potency (HeLa) | Potency (Hek293T) | Potency (JEG-3) | Potency (OV90) | Potency (PA-1)

CC1CCc2c(N3CCC(O)CC3)c(F)cc3c(=O)c(C(=O)O)cn1c23 (stereo not drawn)
inactive: max response (KB-3-1) 15% | max response (NIH3T3) -20% | Potency (MCC-13) | Potency (MCC-26) | Potency (MKL-1) | Potency (MKL-2) | Potency (UISO) | Potency (WaGa) | Potency (C33A) | Potency (CAOV3) | Potency (CASKI) | Potency (Es-2) | Potency (HeLa) | Potency (Hek293T) | Potency (JEG-3) | Potency (OV90) | Potency (PA-1)

CCN1CCN(C(=O)N[C@@H](C(=O)N[C@@H]2C(=O)N3C(C(=O)O)=C(CSc4nnnn4C)CS[C@H]23)c2ccc(O)cc2)C(=O)C1=O
inactive: max response (KB-3-1) -4.94% | max response (NIH3T3) -3.36% | Potency (MCC-13) | Potency (MCC-26) | Potency (MKL-1) | Potency (MKL-2) | Potency (UISO) | Potency (WaGa) | Potency (C33A) | Potency (CAOV3) | Potency (CASKI) | Potency (Es-2) | Potency (HeLa) | Potency (Hek293T) | Potency (JEG-3) | Potency (OV90) | Potency (PA-1)

CCCCN1C[C@H](O)[C@@H](O)[C@H](O)[C@H]1CO
inactive: max response (KB-3-1) 15.3% | max response (NIH3T3) -2.42% | Potency (MCC-13) | Potency (MCC-26) | Potency (MKL-1) | Potency (MKL-2) | Potency (UISO) | Potency (WaGa) | Potency (C33A) | Potency (CAOV3) | Potency (CASKI) | Potency (Es-2) | Potency (HeLa) | Potency (Hek293T) | Potency (JEG-3) | Potency (OV90) | Potency (PA-1)

CCOC(=O)c1ccc(N)cc1
inactive: max response (KB-3-1) 1.36% | max response (NIH3T3) -0.465% | Potency (MCC-13) | Potency (MCC-26) | Potency (MKL-1) | Potency (MKL-2) | Potency (UISO) | Potency (WaGa) | Potency (C33A) | Potency (CAOV3) | Potency (CASKI) | Potency (Es-2) | Potency (HeLa) | Potency (Hek293T) | Potency (JEG-3) | Potency (OV90) | Potency (PA-1)

N=C(N)N1CCc2ccccc2C1
inactive: max response (KB-3-1) 4.15% | max response (NIH3T3) -1.16% | activity change, negative = cytotoxicity (MCC-13) 22.3% [at 4.84 µM] | activity change, negative = cytotoxicity (MCC-26) -4.65% [at 4.84 µM] | activity change, negative = cytotoxicity (MKL-1) -2.59% [at 4.84 µM] | activity change, negative = cytotoxicity (MKL-2) -8.08% [at 4.84 µM] | activity change, negative = cytotoxicity (UISO) -8.38% [at 4.84 µM] | activity change, negative = cytotoxicity (WaGa) -9.27% [at 4.84 µM] | activity change, negative = cytotoxicity (C33A) -2.35% [at 6.55 µM] | activity change, negative = cytotoxicity (CAOV3) 8.37% [at 6.55 µM] | activity change, negative = cytotoxicity (CASKI) -9.81% [at 6.55 µM] | activity change, negative = cytotoxicity (Es-2) -6.19% [at 6.55 µM] | activity change, negative = cytotoxicity (HeLa) -13.2% [at 6.55 µM] | activity change, negative = cytotoxicity (Hek293T) 5.39% [at 6.55 µM] | activity change, negative = cytotoxicity (JEG-3) -0.277% [at 6.55 µM] | activity change, negative = cytotoxicity (OV90) 0.455% [at 6.55 µM] | activity change, negative = cytotoxicity (PA-1) -0.819% [at 6.55 µM]

CCNC(=O)/C=C/c1cccc(Br)c1
inactive: max response (KB-3-1) -0.104% | max response (NIH3T3) -21% | Potency (MCC-13) | Potency (MCC-26) | Potency (MKL-1) | Potency (MKL-2) | Potency (UISO) | Potency (WaGa) | Potency (C33A) | Potency (CAOV3) | Potency (CASKI) | Potency (Es-2) | Potency (HeLa) | Potency (Hek293T) | Potency (JEG-3) | Potency (OV90) | Potency (PA-1)

Cc1cccc(C)c1NC(=O)c1ccccc1C(=O)O
inactive: max response (KB-3-1) -0.148% | max response (NIH3T3) -5.01% | Potency (MCC-13) | Potency (MCC-26) | Potency (MKL-1) | Potency (MKL-2) | Potency (UISO) | Potency (WaGa) | Potency (C33A) | Potency (CAOV3) | Potency (CASKI) | Potency (Es-2) | Potency (HeLa) | Potency (Hek293T) | Potency (JEG-3) | Potency (OV90) | Potency (PA-1)

Cc1c(-c2ccccc2)oc2c(C(=O)OCCN3CCCCC3)cccc2c1=O
inactive: max response (KB-3-1) -3.83% | max response (NIH3T3) 3.38% | Potency (MCC-13) | Potency (MCC-26) | Potency (MKL-1) | Potency (MKL-2) | Potency (UISO) | Potency (WaGa) | Potency (C33A) | Potency (CAOV3) | Potency (CASKI) | Potency (Es-2) | Potency (HeLa) | Potency (Hek293T) | Potency (JEG-3) | Potency (OV90) | Potency (PA-1)

CCCCCCCCOc1ccc(C(=O)c2ccccc2)c(O)c1
inactive: max response (KB-3-1) 1.72% | max response (NIH3T3) -1.51% | Potency (MCC-13) | Potency (MCC-26) | Potency (MKL-1) | Potency (MKL-2) | Potency (UISO) | Potency (WaGa) | Potency (C33A) | Potency (CAOV3) | Potency (CASKI) | Potency (Es-2) | Potency (HeLa) | Potency (Hek293T) | Potency (JEG-3) | Potency (OV90) | Potency (PA-1)

CCCCCCCCCCCCCCCC(=O)O
inactive: max response (KB-3-1) 2.75% | max response (NIH3T3) 4.34% | Potency (MCC-13) | Potency (MCC-26) | Potency (MKL-1) | Potency (MKL-2) | Potency (UISO) | Potency (WaGa) | Potency (C33A) | Potency (CAOV3) | Potency (CASKI) | Potency (Es-2) | Potency (HeLa) | Potency (Hek293T) | Potency (JEG-3) | Potency (OV90) | Potency (PA-1)

CC(C(=O)O)c1cccc(Oc2ccccc2)c1 (stereo not drawn)
inactive: max response (KB-3-1) -5.06% | max response (NIH3T3) -0.596% | Potency (MCC-13) | Potency (MCC-26) | Potency (MKL-1) | Potency (MKL-2) | Potency (UISO) | Potency (WaGa) | Potency (C33A) | Potency (CAOV3) | Potency (CASKI) | Potency (Es-2) | Potency (HeLa) | Potency (Hek293T) | Potency (JEG-3) | Potency (OV90) | Potency (PA-1)

CC(=O)Nc1ncc([N+](=O)[O-])s1
inactive: max response (KB-3-1) 1.85% | max response (NIH3T3) 4.2% | Potency (MCC-13) | Potency (MCC-26) | Potency (MKL-1) | Potency (MKL-2) | Potency (UISO) | Potency (WaGa) | Potency (C33A) | Potency (CAOV3) | Potency (CASKI) | Potency (Es-2) | Potency (HeLa) | Potency (Hek293T) | Potency (JEG-3) | Potency (OV90) | Potency (PA-1)

NC(=S)N/N=C/c1cccnc1
inactive: max response (KB-3-1) 2.69% | max response (NIH3T3) 1.77% | Potency (MCC-13) | Potency (MCC-26) | Potency (MKL-1) | Potency (MKL-2) | Potency (UISO) | Potency (WaGa) | Potency (C33A) | Potency (CAOV3) | Potency (CASKI) | Potency (Es-2) | Potency (HeLa) | Potency (Hek293T) | Potency (JEG-3) | Potency (OV90) | Potency (PA-1)
